Hit rate of the full screen: of about 2,000 compounds, about 15 (0.8%) showed an effect of 50% or more. For the sample, strong results were picked, then their nearest neighbours and some compounds at random. Where a SMILES comes first, the peptide text is derived from it. [ ]: non-standard residue; d: D form. pGlu = O=C1CC[C@@H](C(=O)O)N1; Thz = O=C(O)[C@@H]1CSCN1

The test deals with Balamuthia mandrillaris (ATCC PRA-291) trophozoites, axenic culture. The test is described as follows: primary screen, percent inhibition; higher = more effect of the substance.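 Also: 0% = vehicle wells and 100% = lysate wells.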 Particulars: 20 µM. As to the method:
Screening of a clinically approved library of compounds, compiled by the Small Molecule Discovery Center (SMDC) at the UCSF, was completed at 20 µM in 0.2% DMSO. All 2,177 drugs in the library were stored as 10 mM stocks dissolved in 100% DMSO (Sigma-Aldrich) at −20°C. B. mandrillaris amoebae were resuspended in axenic medium and distributed into opaque 384-well plates (Corning) at a density of 3,000 amoebae per well using a BioMek NX liquid handler. Negative-control wells were treated with vehicle only (0.2% DMSO in axenic medium), and positive-control wells simulating total destruction of amoebae were seeded with amoeba lysate generated by 3 consecutive freeze-thaw cycles. Following 72 h of incubation, 30 µl of CellTiter Glo reagent (CTG; Promega) was added to each well. The luminescence was measured with a Promega GloMax-Multi+ plate reader at 2, 4, and 8 h after CTG addition. […] The B-score, representing a plate-based statistical approach for correcting row, column, and edge effects, was also calculated for each compound in the library (75).
`CC(=O)Nc1ccc(C(=O)O)cc1`: the “% Inhibition” value is given as -20%.

As to `NC(=O)[C@@H]1CCCN1C(=O)[C@H](Cc1cnc[nH]1)NC(=O)[C@@H]1CCC(=O)N1`, the “% Inhibition” value is reported as 9.33%.

For `NC(=O)C1(N2CCCCC2)CCN(CCCC(=O)c2ccc(F)cc2)CC1`, the “% Inhibition” value is 18.8%.

With `CC(C)OC(=O)CCC/C=C\C[C@@H]1[C@@H](CC[C@@H](O)CCc2ccccc2)[C@H](O)C[C@@H]1O`, the “% Inhibition” value is given as 12.8%.

In the case of `COc1ccc2cc1Oc1ccc(cc1)C[C@H]1c3c(cc4c(c3Oc3cc5c(cc3OC)CCN(C)[C@@H]5C2)OCO4)CCN1C`, the “% Inhibition” value is recorded as -18.5%.

For the compound `CCN(CC)C(=O)C1CN2CCc3cc(OC)c(OC)cc3C2CC1OC(C)=O` (centres unmarked), the “% Inhibition” value is 18.9%.

For `CCCCC(=O)N(Cc1ccc(-c2ccccc2-c2nn[nH]n2)cc1)[C@H](C(=O)O)C(C)C`, the “% Inhibition” value is 21.1%.

Regarding `C[C@@H](O)[C@H]1C(=O)N2C(C(=O)O)=C(S[C@@H]3CN[C@H](C(=O)Nc4cccc(C(=O)O)c4)C3)[C@H](C)[C@H]12`, the “% Inhibition” value is 10.5%.

Turning to `CNC1(c2ccccc2Cl)CCCCC1=O` (centres unmarked), the “% Inhibition” value worked out at 1.15%.

On to `Cc1c(NC(=O)c2cccnc2)c(=O)n(-c2ccccc2)n1C`, for which the “% Inhibition” value was 70.2%.

Turning to `CN(C)c1ccc2nc3ccc(=[N+](C)C)cc-3sc2c1`, the “% Inhibition” value was determined as 35.9%.

As to `CC[C@@H](C(N)=O)N1CCCC1=O`, the “% Inhibition” value is recorded as 13.9%.

Take `Cc1nccn1CC1CCc2c(c3ccccc3n2C)C1=O` (centres unmarked): the “% Inhibition” value is 16.2%.

`N=C(N)NCC1COC2(CCCCC2)O1` (centres unmarked): the “% Inhibition” value is listed as 21.2%.

With `Cc1c(NC(C)C)c(=O)n(-c2ccccc2)n1C`, the “% Inhibition” value is recorded as -7.04%.

As to `C[N+](C)(C)CCCCCCCCCC[N+](C)(C)C`, the “% Inhibition” value came out at 25.7%.

With `O=C1CC[C@@H](C(=O)N2CSC[C@H]2C(=O)O)N1` ([pGlu]-[Thz]-OH), the “% Inhibition” value came out at 16.6%.

In the case of `C[C@H]1CN(C[C@H](Cc2ccccc2)C(=O)NCC(=O)O)CC[C@@]1(C)c1cccc(O)c1`, the “% Inhibition” value is reported as 13.2%.

Turning to `O=C(O)C1CSCN1` (centres unmarked), the “% Inhibition” value is listed as 29%.

`Cn1c(=O)c2nc[nH]c2n(C)c1=O` [88704-L9]: the “% Inhibition” value is reported as 8.85%.

Take `COc1ccc2[nH]c(S(=O)Cc3ncc(C)c(OC)c3C)nc2c1` (centres unmarked) [255785-L6]: the “% Inhibition” value is recorded as 24.6%.

In the case of `CCCCCCOC(=O)/N=C(\N)c1ccc(NCc2nc3cc(C(=O)N(CCC(=O)OCC)c4ccccn4)ccc3n2C)cc1` [756753-L2], the “% Inhibition” value came to 20.4%.

Regarding `CN/C(=C/[N+](=O)[O-])NCCSCc1ccc(CN(C)C)o1`, the “% Inhibition” value is reported as 7.74%.

Consider `COc1ccc(CC2c3cc(OC)c(OC)cc3CC[N+]2(C)CCC(=O)OCCCCCOC(=O)CC[N+]2(C)CCc3cc(OC)c(OC)cc3C2Cc2ccc(OC)c(OC)c2)cc1OC` (centres unmarked) [756849-L2], for which the “% Inhibition” value was determined as 13.9%.

Take `NC(=O)N1c2ccccc2C=Cc2ccccc21`: the “% Inhibition” value came out at 6.46%.

Consider `Nc1c2c(nc3ccccc13)CCCC2`, for which the “% Inhibition” value is listed as 30.5%.

The values are drawn from publication PMC6212833.
